Reference: PubChem BioAssay AID1345085 (National Center for Advancing Translational Sciences (NCATS), 2018)
Inconclusive results are not listed. Calls of active or inactive are those of the source. Calls follow the shape of the dose curve; as a rule, active = well fitted cell-killing curve with a large enough effect; inconclusive = small, poorly fitted or top-dose-only effect, or effect the other way; inactive = no such curve, though single readings can be large or run the other way.

Test system: Tov-21-G
Assay: Confirmatory qHTS for gynecologic anti-cancer compounds from libraries of approved drugs and bioactive compounds; also: nearly all actives have a fitted effect of over 55% in size
Conditions: gynecologic cancer cell panel viability, ATPlite luminescence, 48 h; series mostly up to 57.7 µM; activity change, negative = viability loss: at the top concentration
How it was run: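 ATPlite luminescence read-out of cell viability; IC50 from 11-point 1:3 titrations, 57.5 uM to 0.977 nM, 48 h compound exposure at 37 C, 5% CO2. Cells seeded at 1,000/well 16 h before dosing.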
% is scaled to controls: 0 for no effect and ±100 for the full control effect; potency is read from the fitted curve at half-maximal effect.

| Structure (SMILES) | activity change, negative = viability loss | Potency |
| --- | --- | --- |
| Cc1ccc2nc(N)[nH]c(=O)c2c1Sc1ccncc1 | -31.5% (inactive) |  |
| CCC1C(=O)N(C)c2cnc(Nc3ccc(C(=O)NC4CCN(C)CC4)cc3OC)nc2N1C1CCCC1 (configuration not stated) |  | 1930 nM (active) |
| Cc1nc(N)ncc1-c1nc(N2CCOCC2)c2sc(C(C)(C)O)cc2n1 |  | 1530 nM (active) |
| Cc1cc(CN2CCN(c3c(Br)cnc4nc(-c5ccc(N6CCN(C)CC6)cc5)[nH]c34)CC2)no1 |  | 24300 nM (active) |
| Cc1cnc(Nc2ccc(CN3CCOCC3)cc2)nc1Nc1cccc(S(=O)(=O)NC(C)(C)C)c1 |  | 243 nM (active) |
| CC(C)C[C@H](NC(=O)[C@H](CCc1ccccc1)NC(=O)CN1CCOCC1)C(=O)N[C@@H](Cc1ccccc1)C(=O)N[C@@H](CC(C)C)C(=O)[C@@]1(C)CO1 |  | 2170 nM (active) |
| COc1cccc2c1C(=O)c1c(O)c3c(c(O)c1C2=O)C[C@@](O)(C(=O)CO)C[C@@H]3O[C@H]1C[C@H](N)[C@H](O)[C@H](C)O1 |  | 2430 nM (active) |
| COc1cc2c(cc1-c1c(C)noc1C)ncc1[nH]c(=O)n(C(C)c3ccccn3)c12 (configuration not stated) |  | 6850 nM (active) |
| Cc1cncc2cccc(S(=O)(=O)N3CCCN(C(=O)CN)C[C@@H]3C)c12 | -18.6% (inactive) |  |
| CNC(=O)c1ccccc1Sc1ccc2c(/C=C/c3ccccn3)n[nH]c2c1 |  | 10900 nM (active) |
| NS(=O)(=O)c1ccc(Nc2nc(OCC3CCCCC3)c3[nH]cnc3n2)cc1 | -8.8% (inactive) |  |
| CC1(C)[C@@H](O)CC[C@]2(C)[C@H]3C(=O)C=C4[C@@H]5C[C@@](C)(C(=O)O)CC[C@]5(C)CC[C@@]4(C)[C@]3(C)CC[C@@H]12 | 17.3% (inactive) |  |
